# Measurements taken from article PMC7862700, “An all-to-all approach to the identification of sequence-specific readers for epigenetic DNA modifications on cytosine”.
# How the values were obtained:
# Experiment in all cases: DAPPL (digital affinity profiling via proximity ligation, sequencing); 10 mM Tris-HCl pH 7.5, 50 mM NaCl, 1 mM DTT, 4% glycerol, room temperature, 30 min; GST-TFs on glutathione beads, 16-mer random dsDNA library, 0.1% formaldehyde crosslink after washing; high values mean tight binding
# FEV = molecular target: T1, FEV (Homo sapiens, UniProt Q99581 1-238); conditions: protein: recombinant; tags: N-terminal GST; dsDNA, one strand shown
# T1 sequence: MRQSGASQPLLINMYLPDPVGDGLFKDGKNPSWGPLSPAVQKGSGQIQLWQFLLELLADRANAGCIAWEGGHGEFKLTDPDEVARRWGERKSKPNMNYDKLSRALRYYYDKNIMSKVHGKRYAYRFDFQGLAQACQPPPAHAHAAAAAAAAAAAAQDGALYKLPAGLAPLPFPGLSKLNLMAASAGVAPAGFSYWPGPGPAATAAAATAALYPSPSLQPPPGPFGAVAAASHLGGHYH
# In short: (§1)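 Sequencing on an Illumina NextSeq500 followed washing, crosslinking with 0.1% formaldehyde, proximity ligation (BsaI/T4 ligase, 1 h, 37 °C) and PCR amplification of pools that had been incubated for 30 min at room temperature with 200 nmole of a random double-stranded 16-mer DNA library in Tris/NaCl/DTT/glycerol buffer. Each pool held DNA-barcoded human transcription factors, expressed in yeast as GST fusions and captured on glutathione beads, plus a tag-only sample. Binding signal is a hexamer's read frequency for a factor divided by its frequency in the tag-only sample.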
# ETV5 = ETV5 (Homo sapiens, UniProt P41161 1-510); conditions: protein: recombinant; tags: N-terminal GST; dsDNA, one strand shown
# In short: as §1
# HSF1 = HSF1 (Homo sapiens, UniProt Q00613 1-529); conditions: protein: recombinant; tags: N-terminal GST; chain copies: 3; dsDNA, one strand shown
# In short: as §1
# SPIC = molecular target: T2, SPIC (Homo sapiens, UniProt Q8N5J4 1-248); conditions: protein: recombinant; tags: N-terminal GST; dsDNA, one strand shown
# T2 sequence: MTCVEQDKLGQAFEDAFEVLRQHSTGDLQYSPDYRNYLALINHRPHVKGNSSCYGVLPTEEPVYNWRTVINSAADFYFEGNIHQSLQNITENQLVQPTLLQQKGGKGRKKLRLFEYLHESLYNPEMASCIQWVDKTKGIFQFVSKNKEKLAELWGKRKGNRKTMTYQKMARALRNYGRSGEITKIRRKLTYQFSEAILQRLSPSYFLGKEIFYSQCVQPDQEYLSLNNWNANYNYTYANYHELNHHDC
# In short: as §1
# ELF4 = ELF4 (Homo sapiens, UniProt Q99607 1-663); conditions: protein: recombinant; tags: N-terminal GST; dsDNA, one strand shown
# In short: as §1
# ELK4 = molecular target: T3, ELK4 (Homo sapiens, UniProt P28324-2 1-405); conditions: protein: recombinant; tags: N-terminal GST; dsDNA, one strand shown
# T3 sequence: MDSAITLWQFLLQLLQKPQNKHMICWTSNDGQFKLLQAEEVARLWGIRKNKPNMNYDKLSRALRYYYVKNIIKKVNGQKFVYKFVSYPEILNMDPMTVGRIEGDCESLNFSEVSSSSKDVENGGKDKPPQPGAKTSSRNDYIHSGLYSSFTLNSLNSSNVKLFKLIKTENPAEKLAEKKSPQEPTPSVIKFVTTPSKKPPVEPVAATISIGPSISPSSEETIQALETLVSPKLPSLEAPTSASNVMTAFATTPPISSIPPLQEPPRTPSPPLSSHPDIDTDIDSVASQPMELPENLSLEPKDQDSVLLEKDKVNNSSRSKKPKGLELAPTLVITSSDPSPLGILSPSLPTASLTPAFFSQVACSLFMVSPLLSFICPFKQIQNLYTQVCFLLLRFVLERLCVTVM
# In short: as §1
# ETV2 = molecular target: T4, ETV2 (Homo sapiens, UniProt O00321 1-342); conditions: protein: recombinant; tags: N-terminal GST; dsDNA, one strand shown
# T4 sequence: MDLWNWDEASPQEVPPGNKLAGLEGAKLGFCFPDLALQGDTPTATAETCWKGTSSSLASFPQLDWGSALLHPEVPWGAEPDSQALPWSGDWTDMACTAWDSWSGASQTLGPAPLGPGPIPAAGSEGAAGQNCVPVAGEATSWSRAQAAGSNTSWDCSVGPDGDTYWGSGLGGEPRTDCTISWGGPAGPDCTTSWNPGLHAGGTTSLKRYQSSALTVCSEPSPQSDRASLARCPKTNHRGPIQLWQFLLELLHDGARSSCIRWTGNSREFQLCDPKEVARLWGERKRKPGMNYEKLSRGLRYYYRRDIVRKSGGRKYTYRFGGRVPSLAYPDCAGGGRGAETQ
# In short: as §1
# ELF3 = molecular target: T5, ELF3 (Homo sapiens, UniProt P78545 1-371); conditions: protein: recombinant; tags: N-terminal GST; dsDNA, one strand shown
# T5 sequence: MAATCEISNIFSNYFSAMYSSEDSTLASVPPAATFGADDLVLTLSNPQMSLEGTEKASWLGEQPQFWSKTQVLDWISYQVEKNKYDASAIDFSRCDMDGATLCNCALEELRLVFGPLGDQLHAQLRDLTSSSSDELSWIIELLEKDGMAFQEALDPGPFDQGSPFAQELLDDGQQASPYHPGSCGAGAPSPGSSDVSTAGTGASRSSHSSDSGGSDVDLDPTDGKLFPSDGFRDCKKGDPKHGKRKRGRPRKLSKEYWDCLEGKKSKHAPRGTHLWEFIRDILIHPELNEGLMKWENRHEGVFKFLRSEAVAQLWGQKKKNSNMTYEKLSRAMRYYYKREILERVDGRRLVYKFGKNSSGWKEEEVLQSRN
# In short: as §1
# CRX = CRX (Homo sapiens, UniProt O43186 1-299); conditions: protein: recombinant; tags: N-terminal GST; dsDNA, one strand shown
# In short: as §1
# ETV1 = ETV1 (Homo sapiens, UniProt P50549 1-477); conditions: protein: recombinant; tags: N-terminal GST; dsDNA, one strand shown
# In short: as §1
# ERF = molecular target: T6, ERF (Homo sapiens, UniProt P50548 1-548); conditions: protein: recombinant; tags: N-terminal GST; dsDNA, one strand shown
# T6 sequence: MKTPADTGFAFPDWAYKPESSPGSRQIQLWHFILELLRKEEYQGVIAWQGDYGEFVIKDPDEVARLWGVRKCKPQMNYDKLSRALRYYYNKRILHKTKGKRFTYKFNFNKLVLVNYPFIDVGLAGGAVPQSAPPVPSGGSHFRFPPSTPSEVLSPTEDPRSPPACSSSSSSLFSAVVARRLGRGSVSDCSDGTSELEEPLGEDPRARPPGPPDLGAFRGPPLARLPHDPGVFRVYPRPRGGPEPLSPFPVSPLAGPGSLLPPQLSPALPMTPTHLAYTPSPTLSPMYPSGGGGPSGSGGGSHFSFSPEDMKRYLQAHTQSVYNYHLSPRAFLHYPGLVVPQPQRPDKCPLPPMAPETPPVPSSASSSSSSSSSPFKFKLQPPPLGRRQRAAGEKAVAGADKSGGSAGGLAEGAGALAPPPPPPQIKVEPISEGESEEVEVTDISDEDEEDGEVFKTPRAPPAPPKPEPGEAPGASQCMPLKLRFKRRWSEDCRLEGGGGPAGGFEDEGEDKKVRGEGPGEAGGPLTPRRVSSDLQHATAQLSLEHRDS
# In short: as §1
# ETV3L = molecular target: T7, ETV3L (Homo sapiens, UniProt Q6ZN32 1-361); conditions: protein: recombinant; tags: N-terminal GST; dsDNA, one strand shown
# T7 sequence: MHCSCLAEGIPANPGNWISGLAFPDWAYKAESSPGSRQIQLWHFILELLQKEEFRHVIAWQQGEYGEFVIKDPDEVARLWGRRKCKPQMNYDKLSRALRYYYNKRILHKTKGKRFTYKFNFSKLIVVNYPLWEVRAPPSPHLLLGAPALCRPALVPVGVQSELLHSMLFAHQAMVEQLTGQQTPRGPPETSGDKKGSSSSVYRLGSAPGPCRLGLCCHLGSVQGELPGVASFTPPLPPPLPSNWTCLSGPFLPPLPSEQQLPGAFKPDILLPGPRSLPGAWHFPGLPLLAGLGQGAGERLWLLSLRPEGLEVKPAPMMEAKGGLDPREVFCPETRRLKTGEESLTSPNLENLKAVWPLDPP
# In short: as §1
# ETS2 = molecular target: T8, ETS2 (Homo sapiens, UniProt P15036 1-469); conditions: protein: recombinant; tags: N-terminal GST; dsDNA, one strand shown
# T8 sequence: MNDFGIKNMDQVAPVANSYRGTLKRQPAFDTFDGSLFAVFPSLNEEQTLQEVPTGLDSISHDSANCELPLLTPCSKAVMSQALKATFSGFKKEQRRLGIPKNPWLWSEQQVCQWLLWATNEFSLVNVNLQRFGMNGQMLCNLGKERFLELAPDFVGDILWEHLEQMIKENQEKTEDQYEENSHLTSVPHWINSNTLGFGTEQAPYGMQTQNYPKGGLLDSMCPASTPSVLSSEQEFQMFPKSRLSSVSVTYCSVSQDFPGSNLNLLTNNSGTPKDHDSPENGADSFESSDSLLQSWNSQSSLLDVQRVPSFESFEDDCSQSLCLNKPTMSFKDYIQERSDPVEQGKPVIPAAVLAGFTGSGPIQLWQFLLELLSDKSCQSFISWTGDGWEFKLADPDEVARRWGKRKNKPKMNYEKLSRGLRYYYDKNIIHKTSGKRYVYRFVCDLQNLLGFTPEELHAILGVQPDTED
# In short: as §1
# SPDEF = molecular target: T9, SPDEF (Homo sapiens, UniProt O95238 1-335); conditions: protein: recombinant; tags: N-terminal GST; dsDNA, one strand shown
# T9 sequence: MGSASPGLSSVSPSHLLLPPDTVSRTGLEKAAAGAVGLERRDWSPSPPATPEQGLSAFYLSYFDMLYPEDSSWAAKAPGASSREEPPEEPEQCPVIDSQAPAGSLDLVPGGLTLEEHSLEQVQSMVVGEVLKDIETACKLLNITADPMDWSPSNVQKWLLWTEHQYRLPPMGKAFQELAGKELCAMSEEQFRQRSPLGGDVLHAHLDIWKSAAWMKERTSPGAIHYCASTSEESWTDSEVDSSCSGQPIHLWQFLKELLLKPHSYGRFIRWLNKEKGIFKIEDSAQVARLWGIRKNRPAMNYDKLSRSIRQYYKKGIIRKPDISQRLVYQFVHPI
# In short: as §1
# ETV7 = molecular target: T10, ETV7 (Homo sapiens, UniProt Q9Y603 1-341); conditions: protein: recombinant; tags: N-terminal GST; dsDNA, one strand shown
# T10 sequence: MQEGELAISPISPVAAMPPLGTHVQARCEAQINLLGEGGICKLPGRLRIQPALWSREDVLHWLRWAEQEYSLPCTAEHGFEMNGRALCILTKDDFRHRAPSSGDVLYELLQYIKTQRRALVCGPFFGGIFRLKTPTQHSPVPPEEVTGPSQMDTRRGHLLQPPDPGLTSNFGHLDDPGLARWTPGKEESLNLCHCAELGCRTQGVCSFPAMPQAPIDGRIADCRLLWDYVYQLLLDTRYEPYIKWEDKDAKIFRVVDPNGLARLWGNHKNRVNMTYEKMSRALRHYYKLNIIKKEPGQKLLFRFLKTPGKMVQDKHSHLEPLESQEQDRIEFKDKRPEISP
# In short: as §1
# ELF5 = molecular target: T11, ELF5 (Homo sapiens, UniProt Q9UKW6-2 1-255); conditions: protein: recombinant; tags: N-terminal GST; dsDNA, one strand shown
# T11 sequence: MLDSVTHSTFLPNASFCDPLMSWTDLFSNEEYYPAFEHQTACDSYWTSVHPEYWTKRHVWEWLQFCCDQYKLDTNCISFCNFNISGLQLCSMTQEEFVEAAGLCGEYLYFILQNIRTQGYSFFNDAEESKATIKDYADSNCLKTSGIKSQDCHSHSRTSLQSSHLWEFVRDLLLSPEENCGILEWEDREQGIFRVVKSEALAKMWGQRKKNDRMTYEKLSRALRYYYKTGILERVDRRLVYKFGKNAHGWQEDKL
# In short: as §1
# ETV3 = molecular target: T12, ETV3 (Homo sapiens, UniProt P41162-2 1-143); conditions: protein: recombinant; tags: N-terminal GST; dsDNA, one strand shown
# T12 sequence: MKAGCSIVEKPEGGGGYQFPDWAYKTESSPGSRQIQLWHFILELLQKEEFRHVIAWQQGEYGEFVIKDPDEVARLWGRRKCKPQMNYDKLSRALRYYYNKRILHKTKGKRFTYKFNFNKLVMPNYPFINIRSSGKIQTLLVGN
# In short: as §1
# ETV6 = ETV6 (Homo sapiens, UniProt P41212 1-452); conditions: protein: recombinant; tags: N-terminal GST; dsDNA, one strand shown
# In short: as §1
# ETV5, sequence (P41161 whole entry): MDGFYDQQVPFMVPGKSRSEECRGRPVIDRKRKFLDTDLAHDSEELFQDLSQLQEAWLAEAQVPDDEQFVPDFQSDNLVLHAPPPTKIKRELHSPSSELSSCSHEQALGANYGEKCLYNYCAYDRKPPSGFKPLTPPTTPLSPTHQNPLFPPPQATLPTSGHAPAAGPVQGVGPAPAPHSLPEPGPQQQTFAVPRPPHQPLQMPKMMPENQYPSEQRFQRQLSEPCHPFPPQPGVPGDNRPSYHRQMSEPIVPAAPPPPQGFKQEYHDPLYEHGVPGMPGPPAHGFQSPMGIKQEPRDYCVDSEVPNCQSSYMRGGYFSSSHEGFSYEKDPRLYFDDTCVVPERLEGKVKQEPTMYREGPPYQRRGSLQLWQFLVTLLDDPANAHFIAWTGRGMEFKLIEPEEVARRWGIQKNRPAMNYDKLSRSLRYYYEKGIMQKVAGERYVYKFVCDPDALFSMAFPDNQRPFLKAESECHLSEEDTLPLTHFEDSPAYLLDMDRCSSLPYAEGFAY
# ELF4, sequence (Q99607 whole entry): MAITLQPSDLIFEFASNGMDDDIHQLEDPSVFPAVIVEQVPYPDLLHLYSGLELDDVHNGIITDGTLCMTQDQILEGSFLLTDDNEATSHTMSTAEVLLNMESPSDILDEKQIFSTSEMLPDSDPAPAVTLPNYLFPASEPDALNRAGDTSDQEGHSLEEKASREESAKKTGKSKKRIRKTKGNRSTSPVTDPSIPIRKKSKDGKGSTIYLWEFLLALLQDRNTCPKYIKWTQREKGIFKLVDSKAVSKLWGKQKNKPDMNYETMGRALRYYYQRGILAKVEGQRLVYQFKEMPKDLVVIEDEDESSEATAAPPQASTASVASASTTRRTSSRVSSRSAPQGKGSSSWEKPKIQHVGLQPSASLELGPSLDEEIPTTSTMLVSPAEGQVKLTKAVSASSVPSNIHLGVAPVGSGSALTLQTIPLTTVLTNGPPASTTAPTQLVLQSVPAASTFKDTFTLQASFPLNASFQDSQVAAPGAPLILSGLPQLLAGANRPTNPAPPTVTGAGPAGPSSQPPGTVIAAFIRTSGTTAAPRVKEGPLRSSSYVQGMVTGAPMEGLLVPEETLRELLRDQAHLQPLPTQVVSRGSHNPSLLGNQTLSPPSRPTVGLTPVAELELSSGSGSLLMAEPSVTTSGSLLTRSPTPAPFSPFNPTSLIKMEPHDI
# ETV1, sequence (P50549 whole entry): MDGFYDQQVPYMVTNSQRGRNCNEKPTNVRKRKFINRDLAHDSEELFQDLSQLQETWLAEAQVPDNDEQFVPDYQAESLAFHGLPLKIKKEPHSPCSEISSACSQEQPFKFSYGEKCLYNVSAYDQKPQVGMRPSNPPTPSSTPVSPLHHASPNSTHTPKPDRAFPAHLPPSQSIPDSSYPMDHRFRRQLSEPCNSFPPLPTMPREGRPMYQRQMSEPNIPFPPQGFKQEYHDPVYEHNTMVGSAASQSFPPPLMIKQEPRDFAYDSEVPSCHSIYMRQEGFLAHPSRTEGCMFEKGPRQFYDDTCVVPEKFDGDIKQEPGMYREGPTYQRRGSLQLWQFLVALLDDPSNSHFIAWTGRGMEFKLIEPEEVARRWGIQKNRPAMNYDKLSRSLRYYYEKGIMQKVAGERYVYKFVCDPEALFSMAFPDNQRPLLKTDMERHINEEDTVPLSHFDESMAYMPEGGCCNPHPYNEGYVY
# CRX, sequence (O43186 whole entry): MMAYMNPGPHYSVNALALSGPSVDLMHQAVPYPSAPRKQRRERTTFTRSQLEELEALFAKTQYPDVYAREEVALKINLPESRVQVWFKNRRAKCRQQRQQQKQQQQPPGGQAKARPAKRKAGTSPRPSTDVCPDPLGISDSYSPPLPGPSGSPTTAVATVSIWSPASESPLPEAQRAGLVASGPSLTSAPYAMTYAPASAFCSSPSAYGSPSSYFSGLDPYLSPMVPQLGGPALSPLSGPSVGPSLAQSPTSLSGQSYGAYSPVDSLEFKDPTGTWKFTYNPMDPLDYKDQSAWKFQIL
# ETV6, sequence (P41212 whole entry): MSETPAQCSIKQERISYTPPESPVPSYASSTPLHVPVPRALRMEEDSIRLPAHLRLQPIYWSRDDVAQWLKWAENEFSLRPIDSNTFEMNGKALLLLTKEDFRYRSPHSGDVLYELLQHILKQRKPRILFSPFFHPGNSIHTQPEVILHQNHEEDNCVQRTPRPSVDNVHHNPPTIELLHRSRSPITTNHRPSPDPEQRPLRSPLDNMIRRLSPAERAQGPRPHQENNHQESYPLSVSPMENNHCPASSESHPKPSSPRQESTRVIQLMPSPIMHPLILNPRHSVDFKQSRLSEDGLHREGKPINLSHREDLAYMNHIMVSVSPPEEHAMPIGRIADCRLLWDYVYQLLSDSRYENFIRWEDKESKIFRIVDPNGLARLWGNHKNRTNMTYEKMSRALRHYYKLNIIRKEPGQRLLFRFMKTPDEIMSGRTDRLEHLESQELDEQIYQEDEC
# HSF1, sequence (Q00613 whole entry): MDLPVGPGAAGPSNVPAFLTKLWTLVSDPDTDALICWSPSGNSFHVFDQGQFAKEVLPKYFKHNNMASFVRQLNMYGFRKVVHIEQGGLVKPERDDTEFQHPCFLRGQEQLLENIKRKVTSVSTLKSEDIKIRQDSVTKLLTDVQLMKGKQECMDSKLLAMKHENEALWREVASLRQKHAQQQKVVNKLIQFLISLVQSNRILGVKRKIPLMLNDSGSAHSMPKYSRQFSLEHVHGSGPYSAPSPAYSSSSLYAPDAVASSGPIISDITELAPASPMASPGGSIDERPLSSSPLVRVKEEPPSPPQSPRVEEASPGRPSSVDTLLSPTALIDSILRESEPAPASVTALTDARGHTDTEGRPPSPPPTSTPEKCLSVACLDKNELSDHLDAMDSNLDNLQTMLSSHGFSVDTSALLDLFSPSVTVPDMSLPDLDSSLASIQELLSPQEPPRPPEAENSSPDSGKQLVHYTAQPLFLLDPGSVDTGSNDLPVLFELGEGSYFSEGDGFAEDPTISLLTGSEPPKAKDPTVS
sequence,measurement,setting,value
TTATGC,binding signal,FEV,"1.24 fold enrichment (6-mer frequency, TF over GST control)"
same,binding signal,ETV5,"1.3 fold enrichment (6-mer frequency, TF over GST control)"
same,binding signal,HSF1,"1.58 fold enrichment (6-mer frequency, TF over GST control)"
same,binding signal,SPIC,"1.55 fold enrichment (6-mer frequency, TF over GST control)"
same,binding signal,ELF4,"1.31 fold enrichment (6-mer frequency, TF over GST control)"
same,binding signal,ELK4,"1.33 fold enrichment (6-mer frequency, TF over GST control)"
same,binding signal,ETV2,"1.22 fold enrichment (6-mer frequency, TF over GST control)"
same,binding signal,ELF3,"1.48 fold enrichment (6-mer frequency, TF over GST control)"
same,binding signal,CRX,"2.28 fold enrichment (6-mer frequency, TF over GST control)"
same,binding signal,ETV1,"1.32 fold enrichment (6-mer frequency, TF over GST control)"
same,binding signal,ERF,"1.16 fold enrichment (6-mer frequency, TF over GST control)"
same,binding signal,ETV3L,"1.33 fold enrichment (6-mer frequency, TF over GST control)"
same,binding signal,ETS2,"1.28 fold enrichment (6-mer frequency, TF over GST control)"
same,binding signal,SPDEF,"1.37 fold enrichment (6-mer frequency, TF over GST control)"
same,binding signal,ETV7,"1.44 fold enrichment (6-mer frequency, TF over GST control)"
same,binding signal,ELF5,"1.29 fold enrichment (6-mer frequency, TF over GST control)"
same,binding signal,ETV3,"1.34 fold enrichment (6-mer frequency, TF over GST control)"
same,binding signal,ETV6,"1.31 fold enrichment (6-mer frequency, TF over GST control)"
